Measurements reported in PubChem BioAssay AID1220 (Sanford-Burnham Center for Chemical Genomics, 2008).
Among all 190,000 compounds or so, about 1,300 (0.68%) were called active. The sample as a whole holds a higher share of actives than the screen did. Values without a mark were called inactive. Cut-off read from the data, not from the text of the source: active = inhibition above about 50%; inactive = the rest.

target: Mannose-6-phosphate isomerase (Homo sapiens) (UniProt P34949); test: human PMI inhibitors, high substrate, primary screen, biochemical, fluorescence intensity, high mannose 6-phosphate (AID 1220); details: recombinant PMI enzyme, coupled fluorescence intensity; at 20 µM; hits give high values
Sequence (P34949 whole entry, looked up): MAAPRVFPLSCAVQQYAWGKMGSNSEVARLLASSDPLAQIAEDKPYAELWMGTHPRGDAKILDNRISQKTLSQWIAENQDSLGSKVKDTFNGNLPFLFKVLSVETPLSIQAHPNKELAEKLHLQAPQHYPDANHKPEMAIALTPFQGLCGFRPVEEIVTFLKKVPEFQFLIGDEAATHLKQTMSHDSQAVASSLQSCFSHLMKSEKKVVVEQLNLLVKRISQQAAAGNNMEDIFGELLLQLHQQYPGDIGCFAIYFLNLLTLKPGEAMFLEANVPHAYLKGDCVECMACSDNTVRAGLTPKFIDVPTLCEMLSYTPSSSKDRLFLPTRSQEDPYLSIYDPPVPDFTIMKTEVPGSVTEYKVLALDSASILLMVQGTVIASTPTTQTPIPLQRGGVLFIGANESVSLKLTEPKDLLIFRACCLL

SMILES | inhibition
COC(=O)c1nn(-c2ccc(C)cc2)ccc1=O | -2.7%
CC(=O)c1cc2cc(O)ccc2o1 | 1.7%
COc1cccc(C(=O)NC(=S)Nc2ccc3oc(=O)ccc3c2)c1 | 4.1%
CCCN1C(=O)C(O)(C/C(C)=N/O)c2ccccc21 (centres undefined) | 3.5%
COCCNC(=O)Cn1cc2c(n1)CCC(C)C2 (centres undefined) | 4.1%
O=C(NCc1ccccc1)C1=C[C@H](c2ccc3c(c2)OCO3)C[C@H](OCCCCO)O1 | 64.5% (active)
Cc1ccc(OCCn2cnc3ccccc3c2=O)c([N+](=O)[O-])c1 | 0.1%
CC(C)CC1(C)NC(=O)N(CC(=O)NC(=O)Nc2ccc3c(c2)OCCO3)C1=O (centres undefined) | 7%
CC(=O)C(=Nc1ccccc1Cl)NNc1ccc(Cl)cc1 | -52.8%
Cc1ccc(OCC(=O)N/N=C\c2cn(Cc3ccccc3)c3ccccc23)cc1C | 2.4%
Cc1ccc(OCC(=O)c2cc(C)c(C)cc2C)c([N+](=O)[O-])n1 | 4.2%
Fc1ccccc1NC(=S)Nc1cccc2cnccc12 | 9.4%
O=C(COC(=O)c1ccc(S(=O)(=O)NCc2ccco2)cc1)NCCC1=CCCCC1 | -19.9%
COc1cc(C2C3C(=O)N(Cc4ccccc4)C(=O)C3ON2c2ccccc2)cc(OC)c1OC (centres undefined) | 7.3%
O=C(CSc1nnc(-c2ccc(Cl)s2)o1)N1CCOCC1 | 30.1%
Cc1ccccc1NC(=S)Nc1ccc2cn[nH]c2c1 | 61.3% (active)
CCCCN=C1C([N+](=O)[O-])=CC=C2C1=NC1(CCCCC1)N2O | 53% (active)
COc1cc(C(=O)ON=C2C=C(C)C(=O)C(C)=C2)cc(OC)c1OC | 59.8% (active)
CNC(=S)Nc1cccc2[nH]ncc12 | 2.6%
Cc1c(Nc2cc(N3CCOCC3)c3nonc3c2[N+](=O)[O-])c(=O)n(-c2ccccc2)n1C | 27.1%
Cc1ccc(S(=O)(=O)ON=C2CCN(S(=O)(=O)c3ccccc3)CC2)cc1 | -1%
CCCOc1ccc(S(=O)(=O)n2cc(Br)c(=O)[nH]c2=O)cc1 | -4.8%

SMILES | inhibition
O=C(CNC(=S)N(CCCN1CCOCC1)Cc1cccs1)N1CCCC1 | -5%
Cc1ccc(NCc2nnc(SCC(=O)NCc3ccco3)n2CC2CCCO2)c(C)c1 (centres undefined) | 8%
CC(=O)c1cc2c(cc1N/C(=N/S(=O)(=O)c1ccc(C)cc1)c1ccc(Cl)cc1)OCO2 | 7.7%
CC(C)(C)c1ccc(S(=O)(=O)N2CCCC2C(=O)N2CCOCC2)cc1 (centres undefined) | 3.5%
CCOC(=O)c1cc(CC)sc1/N=C/C1=C(O)CCCC1=O | 14.3%
CCN(CC)P(=O)(Nc1ccc(SC(F)F)cc1)c1ccc(N(C)C)cc1NC(=O)c1ccco1 (centres undefined) | 35.4%
COc1ccc(CNCc2ccco2)cc1OCc1ccccc1 | 10.6%
CCN1C(=C(C#N)C#N)C=Cc2cc(C)ccc21 | 5.3%
Cc1nc2sccn2c1P(c1c(C)nc2sccn12)c1c(C)nc2sccn12 | -5.7%
COc1cnc(-c2ccccn2)nc1Sc1cccc(Cl)c1 | 2.4%
O=c1cc(Nc2ccc3c(c2)OCO3)[nH]c(=O)n1-c1ccc(Br)cc1 | 1.9%
CC1(C)NC(=O)N(CC(O)COc2ccc(N3C(=O)c4ccccc4C3=O)cc2)C1=O (centres undefined) | 53% (active)
Cc1ccc(-c2nc(CN(CC3CCC3)CC3CCCO3)c(C)o2)s1 (centres undefined) | 5.6%
COCCNC(=O)CSc1nc2ccccc2c(=O)n1CCCC(=O)NCc1ccccc1 | -3%
Cc1c(NC(=O)OCCSc2nc(N(C)C)nc(N(C)C)n2)sc(=S)n1C | 5.4%
CN(Cc1nccn1C)C(=O)CC1C(=O)NCCN1CC(c1ccccc1)c1ccccc1 (centres undefined) | 25.1%
COc1ccc(NC(=O)c2ccco2)cc1S(=O)(=O)N1CCOCC1 | -7.3%
Cc1ccc2c(c1)NC(C(C)(C)C)CO2 (centres undefined) | -5.8%
Nc1ccccc1C(=O)N1CCCC1 | 8.2%
CC(=O)Nc1nc(C(=O)O)cs1 | 6.8%
Cc1ccc2cccc(OC(=O)/C=C\c3ccccc3)c2n1 | 60.1% (active)
Cc1occc1C(=O)NNC(=S)NCc1ccc(Cl)cc1 | -4.2%

SMILES | inhibition
Cn1c(=S)n(/N=C/c2ccc3c(c2)OCO3)c2ccccc21 | -3.6%
CCOc1cc(N2CCOCC2)c(OCC)cc1NC(=O)c1ccc(S(C)(=O)=O)cc1 | 54.7% (active)
COc1ccc(CCN2CC(C#N)=C3c4cc(OC)c(OC)cc4CCN3C2)cc1OC | 21.4%
CCOc1ccc2noc3c2c1C(=O)c1ccccc1-3 | 19%
CCOCCCNC(=O)c1cn(CC(C)C)c(=O)c2cc(OC)c(OC)cc12 | 22.8%
CCC(=O)N(C1=C(NC(C)C)C(=O)c2ccccc2C1=O)C(C)C | 58.2% (active)
O=[N+]([O-])c1ccc(O)c(C=Nc2cccc3ncccc23)c1 | 52.5% (active)
C=C1C(=O)[C@@]23[C@H](O)C[C@@H]4C(C)(C)CC[C@H](O)[C@@]4(C)[C@@H]2CC[C@@H]1[C@H]3O | 3.9%
CC1=CC(C)(C)Nc2ccc(C)cc21 | 40.8%
CCCCn1c2nc3ccccc3nc2c2c(=O)n(CCC(C)C)cnc21 | -12.9%
O=C(NCc1ccccc1)C1=C[C@@H](c2csc3ccccc23)C[C@@H](OCCCCO)O1 | 53.8% (active)
CC(C)N1C(=O)S/C(=C/c2ccc3c(c2)n(C)c(=O)n3C)C1=O | 7.6%
CC(=O)NC(=S)Nc1ccc([N+](=O)[O-])cc1C | -6%
CCS(=O)(=O)NCCc1cc2cc(C)c(C)cc2[nH]c1=O | 0.4%
CCOC(=O)c1cccc(NC(=O)CCc2ccccc2)c1 | -0.6%
O=C(O)C1C2CCC(O2)C1C(=O)Nc1ccc(O)cc1 (centres undefined) | 54.4% (active)
CCCN(CCC)CCNC(=O)CCC(=O)Nc1ccc2nc(N3CCN(C)CC3)cc(C)c2c1 | 42.5%
Cc1nc2ccc(NC(=S)N3CCN(c4ccccn4)CC3)cc2nc1C | 18.3%
CCCCNC(=S)Nc1cccc2cnccc12 | 3.6%
COc1ccc(/C=N\NC(=O)c2cccc(Br)c2)c(OC)c1 | 3%
